Data published in PubChem BioAssay AID1347043 (National Center for Advancing Translational Sciences (NCATS), 2019).
Out of some 76,000 compounds screened, about 1,900 (2.5%) were called active. Not shown: some 5% with an inconclusive outcome. The call rests on the fitted dose curve; in most records, active means well fitted inhibition curve with a large enough effect; inconclusive means small, poorly fitted or top-dose-only effect; inactive means flat fitted curve, though single readings scatter. Many of the other results were omitted from the sample, so actives are more common in it than they were.

target: Luciferin 4-monooxygenase (Photinus pyralis) (UniProt P08659); assay: Firefly luciferase inhibition profiling of diverse chemical library using quantitative high-throughput screening; further: nearly all actives have a fitted effect of over 65% in size; details: purified P. pyralis luciferase, luminescence, biochemical; series mostly up to 115 µM
Sequence (P08659 whole entry, looked up): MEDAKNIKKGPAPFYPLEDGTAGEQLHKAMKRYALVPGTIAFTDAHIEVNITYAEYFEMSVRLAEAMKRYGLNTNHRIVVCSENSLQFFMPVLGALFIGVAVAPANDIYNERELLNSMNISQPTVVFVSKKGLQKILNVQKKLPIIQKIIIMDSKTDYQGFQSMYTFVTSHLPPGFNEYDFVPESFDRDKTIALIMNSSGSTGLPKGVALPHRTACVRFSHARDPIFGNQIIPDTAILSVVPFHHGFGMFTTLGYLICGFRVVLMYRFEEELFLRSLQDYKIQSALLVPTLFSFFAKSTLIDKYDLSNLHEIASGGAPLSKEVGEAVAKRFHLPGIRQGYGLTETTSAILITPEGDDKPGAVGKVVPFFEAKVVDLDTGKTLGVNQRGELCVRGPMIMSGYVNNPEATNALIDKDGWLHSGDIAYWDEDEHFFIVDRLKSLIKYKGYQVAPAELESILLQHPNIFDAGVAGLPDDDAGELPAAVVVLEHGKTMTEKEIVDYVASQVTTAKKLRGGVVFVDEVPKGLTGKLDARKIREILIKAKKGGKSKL
Procedure, shortened: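 Purified 10nM P. pyralis luciferase with 10uM D-luciferin and 10uM ATP in 50mM Tris acetate pH 7.5, 10mM Mg acetate, 0.01% Tween-20, 0.05% BSA. qHTS titration; luminescence read by CCD imager.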
Potency means the concentration at half of the fitted maximal effect.

Potency, active:
Cc1ccc(NC(=O)Nc2ccc(C)n(CC(=O)NCCN3CCCC3)c2=O)cc1 14.1 µM
COc1ccc(-c2ncc3c(n2)OCCN(Cc2ccccc2)C3=O)cn1 15.8 µM
Fc1ccccc1CN1CCNc2cc(Nc3cccnc3)ncc2C1 50.1 µM
COc1ccc(-c2cc(N3CCCC(NC(=O)c4ccsc4)C3)n[nH]2)cc1 (stereo not drawn) 14.1 µM
Cc1ccc(C2Cn3nnc(C(=O)N4CCC(C(=O)Nc5ccc(Cl)cc5)CC4)c3CO2)cc1 (stereo not drawn) 15.8 µM
Cc1nn(-c2ccc(C(C)C)cc2)c(C)c1[C@@H]1C=C[C@@H](NC(=S)NCC(C)C)C1 7.08 µM
COCCc1noc(-c2ccc(NC(C)c3ncccc3C)nc2)n1 (stereo not drawn) 31.6 µM
CN1c2cc(C(=O)Nc3ccc(F)c(F)c3)ccc2C(=O)N2CCCCCC21 (stereo not drawn) 5.62 µM
O=C(Nc1ccc(Cl)cc1)c1nc2c(o1)CCN(Cc1ccsc1)CC2 17.8 µM
CC#CC(=O)N1CCCC(C(=O)Nc2cccc(-c3cccc(C)c3)c2)C1 (stereo not drawn) 15.8 µM
Fc1ccc(Nc2nc(-c3ccccc3F)no2)cc1 2.82 µM

Potency, inactive:
CCCn1c(C)cnc1CC1CCN(C(=O)CCOC)CC1
COc1ccccc1N1CCN(C(=O)Cn2c(N3CCc4ccccc4C3)nc(C)cc2=O)CC1
O=C(c1ccc2c(c1)OCO2)N1CCCC2(CN[S+](=O)([O-])c3ccccc3N2)C1 (stereo not drawn)
COc1ccc(C(=O)N2CCC(N3CC(OC)C34CCOCC4)CC2)c(OC)c1 (stereo not drawn)
C[S+](=O)([O-])c1cccc(-c2ncc3c(n2)OCCN(Cc2ccc(F)cc2F)C3=O)c1
CC[C@H]1CN(C(=O)c2ccc(F)cc2)CC[C@H]1CC(=O)Nc1ccccc1
Fc1ccc2oc([C@H]3CCN(C4CCOCC4)C3)nc2c1
Cc1nc(-c2ccc(F)cc2)n(Cc2cccc(Cl)c2)c(=O)c1CCO
COc1ccc2[nH]c(C(=O)N[C@@H]3CN(S(C)(=O)=O)C[C@H]3CN(C)C)cc2c1
CC(c1cccc(-c2cnc(C(=O)O)cn2)c1)N1CCCC1 (stereo not drawn)
CC(NC(=O)Cc1cccc(F)c1)C(=O)N1CCN(c2ccccn2)CC1 (stereo not drawn)
CCN1c2cc(C(=O)NCc3ccc(OC)cc3OC)ccc2C(=O)N2CCCCCC21 (stereo not drawn)
Cc1cc(C(=O)N2CC[C@H](NC(=O)c3cnccn3)C[C@H]2C(=O)N[C@H](Cc2ccccc2)C(N)=O)n(C)n1
O=C(c1ccc(F)cc1)N1CCC2(CC1)CCN(Cc1cccs1)c1ccccc1O2
CCc1noc(-c2ccn3c(CNC(=O)c4ccc(OC)c(F)c4)nnc3c2)n1
COc1cncc(-c2cccc(COc3ccc4c(cnn4CC[S+](C)(=O)[O-])c3)c2)c1
CC(C)CC(=O)N1CCC(c2noc(-c3cnccn3)n2)C1 (stereo not drawn)
Cc1nn(Cc2ccccc2)c(C)c1[C@@H]1C=C[C@@H](NC(=O)NC(C)C)C1
O=C(NCc1c[nH]c2ncccc12)c1ccccn1
Cc1cc(CN(C)C(=O)c2cc(COc3ccc(F)cc3F)on2)n[nH]1
COc1ccc(S(=O)(=O)N2CCc3c(C(=O)NCc4ccncc4)cccc32)cc1
CC(C)CN1CCN(C2CCOC3(CCN(C(=O)C4CCCC4)CC3)C2)CC1 (stereo not drawn)
COc1ccc(CNC(=O)C[C@@H]2CCNC[C@@H]2Cc2cc(-c3ccc(C(C)(C)C)cc3)on2)cc1OC
NC(=O)c1cccc(-c2ncc3c(n2)OCCN(c2cccc(C(F)(F)F)c2)C3=O)c1
CCN1c2cc(C(=O)Nc3ccc(F)c(Cl)c3)ccc2C(=O)N2CCCCC21 (stereo not drawn)
CN(c1ccccc1)c1cc(=O)c2ccnc(Nc3cccc([S+](C)(=O)[O-])c3)c2o1
COc1ccc(-c2nccc3c(=O)cc(N(C)c4ccccc4)oc23)cn1
Cn1cccc1C(=O)N1CCCC(c2nc(-c3ccccc3)no2)CCNC(=O)CC1 (stereo not drawn)
Cc1ccsc1C(=O)NCC1Cn2cccc2C(=O)N1Cc1ccccc1 (stereo not drawn)
Cc1cc(C)cc(C(=O)NC2CCN(c3cc(-c4cccs4)[nH]n3)C2)c1 (stereo not drawn)
O=C(NCc1ccccn1)C1CN(S(=O)(=O)c2cccs2)CC12CCCCC2 (stereo not drawn)
Cc1cnc(CCNC(=O)c2ccco2)n1C1CCC1
COc1ccc(F)cc1-c1ncc2c(n1)OCCN(CC1CC1)C2=O
COc1cc(-c2noc(-c3nc(-c4ccc5c(c4)OCO5)no3)n2)cc(OC)c1OC
CN(C)c1cccc(-c2ncc3c(n2)OCCN(Cc2ccc(F)cc2F)C3=O)c1
Cc1ccc(-c2cn3c(n2)CO[C@@H](CNS(=O)(=O)c2cccs2)C3)cc1
COc1ccc(NC(=O)c2ccc(CN3C(=O)NC4(CCOCC4)C3=O)cc2)c(OC)c1
COc1ccc(C)cc1NC(=O)Cn1nc2n(c1=O)CCCC2
COCC1CN(C(=O)c2cc(C)n(C)n2)CC12CCNCC2 (stereo not drawn)
COc1cccc(C(O)c2nc(C(=O)Nc3ccccc3)c(C)o2)c1 (stereo not drawn)
Cc1nn(Cc2ccccc2)c(C)c1[C@@H]1C=C[C@@H](NC(=O)NC2CCCCC2)C1
O=C(NCC1CC1)c1nc2c(o1)CCN(CCc1ccccc1)CC2
CN(C)c1ccc(CN2CCC3(CC(Cc4ccccc4)=NO3)C2)cc1 (stereo not drawn)
Cc1noc(-c2cccc(OC3CN(C(=O)NCCc4ccccc4)C3)c2)n1
C=CCN1C(=O)[C@@H]2C[C@@H](NC(=O)c3ccncc3)CCN2C1=O
Cc1cn2nc(C(=O)N3CCC(NC(=O)c4ccc(C#N)cc4)CC3)cc2c(=O)[nH]1
CN(CCNC(=O)CCc1cc2ccccc2[nH]c1=O)C1CCCCC1
COc1ccc(-c2cc(N3CCC(NC(=O)c4cccc(C)c4)CC3)n[nH]2)cc1
N#Cc1ccc(CN2CCc3nc(C(=O)N4CCOCC4)oc3CC2)cc1
Fc1ccc(CNC[C@H]2Cn3c(-c4ccc5c(c4)OCCO5)cnc3CO2)cc1
Cn1cccc1CN1CCC(N2CCC[S+]2(=O)[O-])CC1
O[C@H]1CC[C@@H](Cc2cc(-c3ccccc3)on2)O[C@@H]1CNCc1ccccc1
